Test results: PubChem BioAssay

test: growth modulation of vineyard yeast isolate – strain RM11-1a, OD600, basal, 24 h, primary screen (AID 1177);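 further: cultures grown under basal conditions with no added stressor; test concentration not given here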; conditions: S. cerevisiae RM11-1a growth, OD600, 24 h; higher = more signal, called active from +8 up or from −8 down

z-score, inactive:
O=C1c2ccccc2[C@](Cc2ccccc2I)(C(=O)NCCN2CCOCC2)[C@H](c2ccc(CO)cc2)N1Cc1ccccc1 0.233
CN(C)CCCCNC(=O)[C@H]1C[C@H]2C(=O)N3CCC[C@H]3C(=O)N2[C@H]1c1ccc(O)cc1 -0.35
C=C(CCCC)C(=O)CC[C@@H](OC(=O)c1ccccc1-c1ccccc1C(=O)O)c1cccc(OCCO)c1 0.134
C=C(C(=O)CC[C@H](OC(=O)c1cccnc1)c1ccc(CO)o1)C(C)C -0.811
COc1ccc(C#Cc2ccc3c(c2)[C@]2(C(=O)N3)[C@H](C(=O)N3CCc4cc(OC)c(OC)cc4C3)[C@H]3C(=O)O[C@H](c4ccccc4)[C@H](c4ccccc4)N3[C@@H]2c2ccc(O)cc2)cc1 1.36
[N-]=[N+]=NCc1ccccc1C[C@@]1(C(=O)N2CCCCC2)N=C(c2ccc(OCCCO)cc2)O[C@@H]1c1ccccc1N=[N+]=[N-] 1.41
C=C[C@@H](COC(C)=O)NS(=O)(=O)c1ccc(Br)cc1 0.628
CCOC(=O)C[C@H]1[C@H](OC(=O)c2ccc(-c3ccccc3)cc2)[C@@H](NC(=O)c2ccc3ccccc3c2)c2cc(OCCCO)ccc2N1C(=O)c1ccc2ccccc2n1 -0.736
CC(C)(C)OC(=O)CC[C@]1(C(=O)NCCN2CCOCC2)N=C(c2ccc(OCCCO)cc2)O[C@H]1c1ccccc1 0.574
C=CCOC(=O)[C@@H]1[C@H]2C(=O)O[C@H](c3ccccc3)[C@H](c3ccccc3)N2[C@H](c2ccc(OCCOC(=O)[C@H]3C[C@H]4C(=O)N[C@@H](CC(C)C)C(=O)N4[C@H]3c3ccc(O)cc3)cc2)[C@@]12C(=O)Nc1ccc(I)cc12 1.6
O=C(CS)NCCCCCCNC(=O)[C@@H]1C[C@@H]2C(=O)N3CCC[C@H]3C(=O)N2[C@@H]1c1cccc(OCCO)c1 -1.5
COc1ccccc1CN1C(=O)c2ccccc2[C@@H](C(=O)NC(C)C)[C@@H]1c1ccc(CO)cc1 -0.108
C=CCOC(=O)[C@@H]1[C@H]2C(=O)O[C@H](c3ccccc3)[C@H](c3ccccc3)N2[C@H](c2ccc(OCCOC(=O)[C@H]3C[C@H]4C(=O)N[C@@H](CCCCNC(C)=O)C(=O)N4[C@H]3c3cccc(OCCO)c3)cc2)[C@@]12C(=O)Nc1ccc(I)cc12 2
O=C1OCC=C[C@H]2OC34C=CCN(Cn5nnc6ccccc65)C(=O)[C@H]3N(CCCCCCO)C(=O)[C@@H]4[C@@H]12 (stereo not given in full) -0.91
COC(=O)Cn1c(C(=O)N2CCCC2)cc2c1C[C@H]1CN(C(=O)c3ccccc3)[C@@](Cc3ccc(F)cc3)(C(=O)OC)[C@@H]21 -1.54
COc1cc(OC)c(C(O)C2C=CC3C(=O)N(c4ccccc4)C(=O)C3N2Nc2ccc(C#N)cc2)cc1Br (stereo not given) -0.759
COc1ccc([Si](C)(C)[C@@H]2[C@@H](CC(=O)N3CCC[C@H]3CO)O[C@]3(C(=O)N(Cc4ccc(N5C(=O)c6cccc7cccc5c67)cc4)c4ccccc43)[C@H]2C)cc1 1.36
CC=CC(O)C1C=CC2C(=O)N(c3ccccc3)C(=O)C2N1Nc1ccccc1 (stereo not given) -0.564
CC(C)C(=C=CC[C@@H](O)c1ccccc1OCCO)C[C@@H](O)COCc1ccccc1 -4.06
CC(C)(C)N1CC=CC23O[C@@H]4C=CCOC(=O)[C@@H]4[C@H]2C(=O)N(CCCO)[C@@H]3C1=O (stereo not given in full) 0.297
COc1c(C)cc(-c2cc3c(c(-c4ccccc4)n2)[Si](C(C)C)(C(C)C)OC3)cc1C -0.741
Cc1ccc(S[C@]2(C(=O)NCC(C)C)CC(=O)N(Cc3ccccc3Cl)[C@@H]2c2ccc(CO)cc2I)cc1 -1.33
O=C1O[C@@H](c2ccccc2)[C@@H](c2ccccc2)N2[C@@H](c3ccccc3OCCO)[C@]3(C(=O)Nc4ccc(C#CC5=CCCCC5)cc43)[C@@H](C(=O)NC[C@H](O)c3ccccc3)[C@H]12 0.979
O=C(O)[C@H](Cc1ccccc1)n1cc(-c2ccccn2)nn1 0.911
CC1CC/C=C\[C@H]2OC34C=CCN(CCN5CCOCC5)C(=O)[C@H]3N(CCO)C(=O)[C@@H]4C2C(=O)O1 (stereo not given in full) -0.585
